In PubChem BioAssay:
Calls of active or inactive are those of the source.

Experiments:
Albumin (Bos taurus) = Albumin (Bos taurus) (UniProt P02769); experiment: compounds binding labelled BSA control protein – biochemical, small-molecule microarray, Alexa647 label, 635/667 nm fluorescence, artefact control for SMM control protein annotation, profiling panel (AID 1118); conditions: BSA-A647 binding, fluorescence 635 nm, higher = more signal;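 also: score merges 667 nm emission intensity and signal-to-noise per printed compound spot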
[1] = probe aXIP binding to arrayed compounds – biochemical, NeuroSMM set, 635/667 nm fluorescence, primary screen (AID 1119); conditions: small-molecule microarray, higher = more signal, called active from +8 up or from −8 down;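 also: probe is the protein aXip251-270 applied at 1 µg/mL to compound-printed slides; binding of probe to printed compounds measured as 667 nm fluorescence plus signal to noise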
[2] = probe aNOTCH3 binding on compound microarray – biochemical, small-molecule microarray, 635/667 nm fluorescence, primary screen (AID 1120); conditions: higher = more signal;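 also: probe is a biotin-tagged antibody raised against NOTCH3 rather than NOTCH3 protein; score merges spot fluorescence near 667 nm with spot signal to noise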
[3] = probe aNOTCH2 binding on compound microarray – biochemical, small-molecule microarray, 635/667 nm fluorescence, primary screen (AID 1121); conditions: higher = more signal;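 also: score merges feature fluorescence read at 667 nm with its signal to noise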
[4] = molecular target: Carbonic anhydrase 2 (Homo sapiens) (UniProt P00918); experiment: compounds binding carbonic anhydrase 2 – biochemical, small-molecule microarray, Alexa647-labelled CAII, profiling panel (AID 1122); conditions: CAII-A647 binding fluorescence, higher = more signal
[5] = COS7 lysate on small-molecule microarray, probe aHis, 635 nm (AID 1123); conditions: COS7 cell lysate, fluorescence, higher = more signal;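 also: z-score combines 667nm fluorescence intensity with signal-to-noise per printed compound spot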
[6] = probe aLAP1 signal on lysate-treated microarray – cell lysate, small-molecule microarray, COS7 lysate, primary screen (AID 1124); conditions: probe aLAP1, fluorescence, higher = more signal;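 also: lysate comes from COS7 cells expressing LAP1 and is applied at 0.3 µg/mL; score merges spot fluorescence near 667 nm with signal-to-noise over triplicate slides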
Sam68 (KHDRBS1) = experiment: compounds binding KHDRBS1 protein – biochemical, small-molecule microarray, 635 nm fluorescence, primary screen (AID 1125); conditions: higher = more signal;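 also: score merges 667 nm channel intensity with signal to noise over triplicate slides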
[7] = tested on: Chordin-like protein 2 (CHRDL2); experiment: compounds binding chordin-like 2 – biochemical, small-molecule microarray, 635 nm fluorescence, primary screen (AID 1126); conditions: fluorescence 635 nm, higher = more signal;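 also: printed compound slides probed with Chrdl2 protein at 4 µg/mL for 1 h at 4 C; score merges 667 nm emission intensity with signal to noise over three replicate slides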
[8] = molecular target: Concanavalin-A (Canavalia ensiformis) (UniProt P02866); experiment: compounds binding concanavalin A lectin – biochemical, small-molecule microarray, Alexa647 label, 635 nm, artefact control for SMM control protein annotation, primary screen (AID 1127); conditions: ConA-A647 binding fluorescence, higher = more signal;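 also: z combines 667 nm emission intensity with signal-to-noise across three replicate slides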
[9] = compounds binding Alexa647 anti-His antibody – biochemical, small-molecule microarray, 635 nm fluorescence, artefact control for SMM control protein annotation, primary screen (AID 1128); conditions: higher = more signal;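 also: score merges feature fluorescence with signal-to-noise for each printed compound spot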
[10] = tested on: Human papillomavirus type 1a E7 protein (residues 1-88); experiment: HPV1a E7 small-molecule binders, primary screen, biochemical, small-molecule microarray, residues 1-88, 635 nm (AID 1129); conditions: small-molecule microarray binding, fluorescence 635 nm; higher = more signal
[11] = molecular target: Focal adhesion kinase 1 (Homo sapiens) (UniProt Q05397); experiment: PTK2 protein binding on printed compound slides – biochemical, small-molecule microarray, 635/667 nm fluorescence, BSA, DTT, primary screen (AID 1130); conditions: 635 nm fluorescence, higher = more signal;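 also: composite of spot emission at 667 nm and signal to noise over triplicate slides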
[12] = tested on: Fibrinogen (Alexa647-labelled); experiment: Alexa647-fibrinogen binding to printed small molecules – biochemical, small-molecule microarray, 635/667 nm fluorescence, artefact control for SMM control-protein annotation, profiling panel (AID 1131); conditions: fibrinogen-A647 binding fluorescence, higher = more signal;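 also: z-score merges 667 nm fluorescence with per-spot signal-to-noise over triplicate slides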
[13] = molecular target: Follistatin (Homo sapiens) (UniProt P19883); experiment: FST protein binding to printed compounds – biochemical, small-molecule microarray, 635/667 nm fluorescence, primary screen (AID 1132); conditions: 635 nm fluorescence, higher = more signal
[14] = molecular target: Fibroblast growth factor 2 (Homo sapiens) (UniProt P09038); experiment: basic fibroblast growth factor binding to printed compounds – biochemical, small-molecule microarray, 635/667 nm fluorescence, primary screen (AID 1133); conditions: FGF2, fluorescence 635/667, higher = more signal
[15] = JC-1 mitochondrial potential readout, lung cancer cells – cell-based, A549, JC-1 fluorescence, basal, 24 h, 100 nL, profiling panel (AID 1138); conditions: higher = more signal;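 also: A549 lung adenocarcinoma cells under basal conditions with no added stimulus; test concentration not given here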
Lefty1 = Lefty1 protein binding to printed compounds – biochemical, small-molecule microarray, 635/667 nm fluorescence, primary screen (AID 1139); conditions: fluorescence 635/667, higher = more signal
[16] = tested on: wheat germ agglutinin (Triticum aestivum), Alexa647-labelled; experiment: Alexa647-WGA lectin binding to printed small molecules – biochemical, small-molecule microarray, 635/667 nm fluorescence, artefact control for SMM control-protein annotation, profiling panel (AID 1140); conditions: WGA-A647 binding, 635 nm fluorescence, higher = more signal;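 also: score merges 667 nm feature emission with signal to noise over triplicate slides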
[17] = molecular target: Luciferin 4-monooxygenase (Photinus pyralis) (UniProt P08659); experiment: inhibition of purified Photinus pyralis luciferase – biochemical, luminescence, purified enzyme, 2006 set, primary screen (AID 1141); conditions: purified firefly luciferase, SteadyGlo luminescence, 30 min; higher = more signal, called active from +8 up or from −8 down;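 also: cell-free assay with purified firefly luciferase at 100 ng per well in PBS; test concentration not given here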
Luciferin 4-monooxygenase (Photinus pyralis), sequence (P08659 whole entry, looked up): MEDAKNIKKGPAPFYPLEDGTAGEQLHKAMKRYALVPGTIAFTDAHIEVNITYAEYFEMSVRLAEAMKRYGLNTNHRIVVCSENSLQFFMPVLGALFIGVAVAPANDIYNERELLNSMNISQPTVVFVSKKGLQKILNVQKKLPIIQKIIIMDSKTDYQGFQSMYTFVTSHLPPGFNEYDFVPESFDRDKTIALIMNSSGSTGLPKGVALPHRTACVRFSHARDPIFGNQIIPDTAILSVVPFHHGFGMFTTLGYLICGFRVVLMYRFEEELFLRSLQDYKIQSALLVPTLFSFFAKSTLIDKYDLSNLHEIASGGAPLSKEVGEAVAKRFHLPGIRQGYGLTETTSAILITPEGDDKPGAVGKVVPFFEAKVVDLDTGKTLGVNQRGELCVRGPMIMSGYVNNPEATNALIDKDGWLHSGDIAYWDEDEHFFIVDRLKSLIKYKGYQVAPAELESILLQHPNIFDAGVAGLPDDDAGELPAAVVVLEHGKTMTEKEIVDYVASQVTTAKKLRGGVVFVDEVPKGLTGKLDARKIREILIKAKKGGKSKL

Fibroblast growth factor 2 (Homo sapiens), sequence (P09038 whole entry, looked up): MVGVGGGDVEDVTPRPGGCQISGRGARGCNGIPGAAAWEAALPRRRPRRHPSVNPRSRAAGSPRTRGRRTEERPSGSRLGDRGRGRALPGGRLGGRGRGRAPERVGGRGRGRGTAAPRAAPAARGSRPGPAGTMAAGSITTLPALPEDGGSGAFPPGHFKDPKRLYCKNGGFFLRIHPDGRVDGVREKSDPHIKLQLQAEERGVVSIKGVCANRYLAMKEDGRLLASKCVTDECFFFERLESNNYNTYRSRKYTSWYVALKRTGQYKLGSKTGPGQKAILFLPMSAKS
Albumin (Bos taurus), sequence (P02769 whole entry, looked up): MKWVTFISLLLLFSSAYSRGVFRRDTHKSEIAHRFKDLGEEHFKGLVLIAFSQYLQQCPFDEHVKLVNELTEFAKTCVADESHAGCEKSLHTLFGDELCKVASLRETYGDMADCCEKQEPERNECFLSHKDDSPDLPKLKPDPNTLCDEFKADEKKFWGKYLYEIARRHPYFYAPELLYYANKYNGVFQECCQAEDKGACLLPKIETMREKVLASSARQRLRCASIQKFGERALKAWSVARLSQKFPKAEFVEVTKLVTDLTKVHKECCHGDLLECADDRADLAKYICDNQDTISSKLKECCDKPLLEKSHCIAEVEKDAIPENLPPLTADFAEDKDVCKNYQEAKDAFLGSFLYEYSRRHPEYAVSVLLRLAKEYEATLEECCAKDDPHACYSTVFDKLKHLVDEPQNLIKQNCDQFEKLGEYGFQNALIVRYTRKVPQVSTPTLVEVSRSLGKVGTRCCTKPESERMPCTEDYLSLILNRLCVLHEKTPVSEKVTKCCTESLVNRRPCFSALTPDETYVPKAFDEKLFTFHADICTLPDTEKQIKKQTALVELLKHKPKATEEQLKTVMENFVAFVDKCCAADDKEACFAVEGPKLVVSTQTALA
Focal adhesion kinase 1 (Homo sapiens), sequence (Q05397 whole entry, looked up): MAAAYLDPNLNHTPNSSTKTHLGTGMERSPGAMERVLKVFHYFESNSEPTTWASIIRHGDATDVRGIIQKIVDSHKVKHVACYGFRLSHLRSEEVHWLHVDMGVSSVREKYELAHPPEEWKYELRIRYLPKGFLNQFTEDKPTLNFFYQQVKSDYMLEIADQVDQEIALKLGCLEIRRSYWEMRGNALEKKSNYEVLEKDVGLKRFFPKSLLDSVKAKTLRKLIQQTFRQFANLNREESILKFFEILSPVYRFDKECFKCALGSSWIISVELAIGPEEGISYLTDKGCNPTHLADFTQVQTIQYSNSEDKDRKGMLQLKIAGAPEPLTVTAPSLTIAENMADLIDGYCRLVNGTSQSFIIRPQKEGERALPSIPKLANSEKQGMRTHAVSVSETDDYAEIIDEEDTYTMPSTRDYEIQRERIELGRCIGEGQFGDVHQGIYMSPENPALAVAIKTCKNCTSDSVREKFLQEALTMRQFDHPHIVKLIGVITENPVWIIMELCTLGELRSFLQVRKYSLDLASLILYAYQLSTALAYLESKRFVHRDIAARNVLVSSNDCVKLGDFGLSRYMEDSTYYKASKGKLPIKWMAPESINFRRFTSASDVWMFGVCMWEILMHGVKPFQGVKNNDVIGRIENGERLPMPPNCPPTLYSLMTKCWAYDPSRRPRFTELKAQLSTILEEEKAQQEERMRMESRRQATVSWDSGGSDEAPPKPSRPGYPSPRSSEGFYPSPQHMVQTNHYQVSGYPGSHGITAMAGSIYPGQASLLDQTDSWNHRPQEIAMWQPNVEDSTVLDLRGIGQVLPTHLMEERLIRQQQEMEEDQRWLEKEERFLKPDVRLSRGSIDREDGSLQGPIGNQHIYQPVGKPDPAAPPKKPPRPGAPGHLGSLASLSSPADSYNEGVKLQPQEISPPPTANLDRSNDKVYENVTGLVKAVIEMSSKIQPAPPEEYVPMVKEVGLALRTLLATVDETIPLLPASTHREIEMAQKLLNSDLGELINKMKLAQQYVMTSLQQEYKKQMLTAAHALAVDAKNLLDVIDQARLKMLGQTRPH
Concanavalin-A (Canavalia ensiformis), sequence (P02866 whole entry, looked up): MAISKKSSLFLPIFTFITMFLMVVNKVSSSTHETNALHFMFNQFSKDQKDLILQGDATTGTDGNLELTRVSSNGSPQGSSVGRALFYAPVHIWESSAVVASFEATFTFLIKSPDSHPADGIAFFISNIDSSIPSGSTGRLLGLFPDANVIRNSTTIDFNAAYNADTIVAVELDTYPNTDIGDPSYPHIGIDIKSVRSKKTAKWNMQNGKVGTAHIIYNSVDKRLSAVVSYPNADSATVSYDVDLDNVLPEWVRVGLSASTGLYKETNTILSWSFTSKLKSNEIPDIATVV
Follistatin (Homo sapiens), sequence (P19883 whole entry, looked up): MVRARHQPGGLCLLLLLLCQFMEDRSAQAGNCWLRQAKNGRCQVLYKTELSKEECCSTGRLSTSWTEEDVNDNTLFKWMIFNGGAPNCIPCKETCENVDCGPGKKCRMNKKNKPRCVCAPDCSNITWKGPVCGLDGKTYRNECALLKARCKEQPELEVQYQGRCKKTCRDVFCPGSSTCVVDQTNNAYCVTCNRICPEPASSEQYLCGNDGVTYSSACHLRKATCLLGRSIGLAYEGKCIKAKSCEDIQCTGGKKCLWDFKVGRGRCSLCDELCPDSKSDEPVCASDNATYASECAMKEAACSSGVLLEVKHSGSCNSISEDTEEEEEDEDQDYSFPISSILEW

Row | Compound | composite z-score (Albumin (Bos taurus)) | composite Z-score [1] | composite z-score [2] | composite z-score [3] | composite z-score [4] | composite z-score [5] | composite z-score [6] | composite z-score (Sam68 (KHDRBS1)) | composite z-score [7] | composite z-score [8] | composite z-score [9] | composite z-score [10] | composite z-score [11] | composite z-score [12] | composite z-score [13] | composite z-score [14] | z-score [15] | composite z-score (Lefty1) | composite z-score [16] | z-score [17]
1 | C=C[C@@H](OC)[C@H](OC(=O)Nc1ccc(SC)cc1)c1ccc(O)c(F)c1 | 0.622 | -0.584 (inactive) | 0.0337 | -0.0891 | 0.699 | 2.18 | 0.683 | 1.07 | 0.0611 | 0.0462 | 3.07 | 1.23 | 0.566 | 0.763 | 1.11 | 0.207 | -1.47 | 0.885 | 0.679 | -1.59 (inactive)
2 | COC(=O)[C@@]1(Cc2ccc(F)cc2)[C@H]2c3cc(C(=O)N(C)C)n(CCc4ccc(O)c(OC)c4)c3C[C@H]2CN1C(=O)c1ccccc1 | 0.24 | -0.399 (inactive) | 0.842 | 1.02 | 0.25 | 0.694 | 0.311 | 0.326 | 0.497 | -0.0415 | 0.339 | 0.923 | 0.0947 | 0.886 | 0.472 | 0.741 | 0.345 | -0.244 | 0.312 | 0.215 (inactive)
3 | COC(=O)[C@@]1(Cc2ccc(OC)cc2)[C@H]2c3cc(C(=O)N4CCCC4)n(Cc4cccc5ccccc45)c3C[C@H]2CN1C(=O)c1ccccc1 | 1.02 | -0.115 (inactive) | 0.137 | 0.377 | 0.757 | 2.55 | 0.592 | 0.462 | -0.133 | 0.686 | 1.57 | 1.2 | 0.164 | 0.704 | 0.36 | -0.247 | 1.07 | -0.245 | 0.396 | 1.31 (inactive)
4 | CO[C@]12C=C(Br)[C@@H](C[C@@H]1c1cccc(C)c1)[C@@]1(CO1)C2=O | 0.223 | 0.379 (inactive) | -0.0311 | -0.132 | 0.354 | 0.288 | -0.071 | 0.189 | 0.306 | 0.123 | 0.177 | -0.322 | -0.129 | -0.407 | 0.415 | 0.391 | -0.645 | 0.802 | -0.0489 | 1.02 (inactive)
5 | CN(C)CCCNC(=O)[C@@]1(C)c2ccccc2C(=O)N(Cc2ccccc2)[C@H]1c1ccc(CO)cc1 | -1.05 | -0.194 (inactive) | -0.264 | -0.236 | 0.704 | -0.358 | -0.39 | -0.0419 | -0.19 | -0.371 | 0.761 | -1.49 | -0.3 | -0.995 | 0.392 | -0.0132 | -0.322 | -0.067 | -0.749 | -0.0692 (inactive)
6 | CCOC(=O)C[C@H]1[C@H](OC(=O)c2ccccc2-c2ccccc2)[C@@H](NC(=O)c2ccc(-c3ccccc3)cc2)c2cc(OCCCO)ccc2N1C(=O)c1ccc2ccccc2n1 | 0.275 | 0.367 (inactive) | 0.0715 | -0.0441 | 0.131 | 0.406 | 0.272 | 1.06 | 0.304 | 0.513 | 0.792 | 0.472 | -0.0377 | 0.456 | 0.57 | 0.496 | 0.687 | 0.871 | 0.181 | 0.555 (inactive)
7 | COCCOC(=O)N1C(=O)[C@@]2(c3cc(C#Cc4ccc(OC)cc4)ccc31)[C@H](C(=O)Nc1nc3ccccc3s1)[C@H]1C(=O)O[C@H](c3ccccc3)[C@H](c3ccccc3)N1[C@@H]2c1ccc(OCCO)cc1 | -0.0497 | 0.308 (inactive) | 0.0493 | -0.0539 | 0.458 | 0.757 | -0.38 | 1.31 | 0.68 | 1.16 | 1.14 | 1.12 | 0.168 | 0.809 | 1.17 | 1.28 | -2.19 | 0.87 | 0.494 | -3.71 (inactive)
8 | C[N+](C)(C)CCCC[C@@H]1NC(=O)[C@H]2C[C@@H](C(=O)NCCCCCCN)[C@@H](c3ccc(O)cc3)N2C1=O | 0.98 | 0.289 (inactive) | 0.201 | 0.14 | 0.685 | 1.08 | -0.186 | 1.23 | -0.117 | 1.13 | 3.15 | 1.13 | 0.145 | 0.973 | 0.835 | 0.299 | 0.792 | -0.046 | 1.17 | -0.932 (inactive)
9 | CC(C)OC(=O)C=C1C[C@@H](c2ccc(C(F)(F)F)cc2)O[C@@H](c2ccc(C(F)(F)F)cc2)O1 | 0.856 | -0.451 (inactive) | -0.102 | -0.128 | 0.717 | 2.61 | 0.35 | 0.886 | -0.782 | 1.09 | 0.751 | 1.25 | 1.04 | 0.907 | -0.0691 | -0.46 | -0.0127 | -0.0747 | 1.21 | -0.478 (inactive)
10 | N#Cc1ccc(C(O)C2C=CC3C(=O)N(c4ccccc4)C(=O)C3N2Nc2ccccc2)cc1 (stereo not given) | 1.01 | 0.115 (inactive) | 0.194 | 0.0675 | 0.722 | 1.59 | 0.736 | 0.195 | -0.111 | 0.73 | 0.269 | 0.455 | 0.575 | 0.528 | 0.351 | -0.265 | -0.171 | -0.454 | 0.502 | -1.26 (inactive)
